# Records with an inconclusive call do not appear. Active and inactive are the calls of the source. How the source made its calls, unless noted: active means hit-call score of the fitted dose curve at least 0.9, where 1 is the maximum; inconclusive means response in the unintended direction; inactive means score below 0.9.
# Assays:
# [1] = target: Androgen receptor (Homo sapiens) (UniProt P10275); assay: ATG_AR_TRANS: Attagene TRANS-FACTORIAL HepG2 Assay for human Androgen Receptor (AR) (AID 2282973); settings: HepG2 Attagene TRANS-FACTORIAL AR reporter transcription
# Androgen receptor (Homo sapiens), sequence (P10275 whole entry, looked up, the tested form may be a part): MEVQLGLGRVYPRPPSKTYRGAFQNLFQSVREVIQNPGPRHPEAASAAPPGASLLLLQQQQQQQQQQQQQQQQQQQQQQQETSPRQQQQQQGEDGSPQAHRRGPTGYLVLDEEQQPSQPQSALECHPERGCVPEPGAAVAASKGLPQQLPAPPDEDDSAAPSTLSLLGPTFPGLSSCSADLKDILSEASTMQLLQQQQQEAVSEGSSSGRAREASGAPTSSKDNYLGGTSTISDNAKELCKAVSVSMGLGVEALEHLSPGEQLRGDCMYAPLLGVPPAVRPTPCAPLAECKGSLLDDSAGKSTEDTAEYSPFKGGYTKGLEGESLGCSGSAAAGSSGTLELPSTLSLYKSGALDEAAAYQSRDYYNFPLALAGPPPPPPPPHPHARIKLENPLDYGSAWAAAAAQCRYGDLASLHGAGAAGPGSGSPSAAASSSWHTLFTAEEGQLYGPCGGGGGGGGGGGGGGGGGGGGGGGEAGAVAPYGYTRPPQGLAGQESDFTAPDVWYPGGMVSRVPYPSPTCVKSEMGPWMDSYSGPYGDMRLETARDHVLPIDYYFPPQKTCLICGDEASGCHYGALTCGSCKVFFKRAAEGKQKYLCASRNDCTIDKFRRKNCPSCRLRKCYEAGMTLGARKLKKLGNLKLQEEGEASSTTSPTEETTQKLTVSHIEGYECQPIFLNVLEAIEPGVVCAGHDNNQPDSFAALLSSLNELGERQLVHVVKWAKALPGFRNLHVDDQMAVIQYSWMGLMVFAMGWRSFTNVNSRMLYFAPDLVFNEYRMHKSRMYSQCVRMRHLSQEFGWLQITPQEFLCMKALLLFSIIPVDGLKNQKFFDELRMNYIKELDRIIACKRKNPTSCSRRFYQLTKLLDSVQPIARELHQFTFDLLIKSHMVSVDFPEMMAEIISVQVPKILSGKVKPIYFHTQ
# Outline: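 HepG2 cells transiently transfected with AR-Gal4 chimera and GAL4-UAS reporter units; chemical exposure 24 h. Reporter mRNA quantified by RT-PCR with fluorescent labelling and capillary electrophoresis; gain-of-signal fitted against DMSO.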
# [2] = target: rat Acetylcholinesterase (AChE), Ache (gene 83817) (UniProt P37136); assay: NVS_ENZ_rAChE: NovaScreen (NVS) Enzymatic Assay for rat Acetylcholinesterase (AChE) (AID 2283233)
# Outline: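 Compounds first screened at 25 uM in duplicate, then those passing threshold tested in concentration series up to 50 uM, against AChE from rat brain membranes. Enzyme activity read by absorbance at 0.33 h; inhibition scored versus DMSO.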
# [3] = target: Voltage-dependent N-type calcium channel subunit alpha-1B (Rattus norvegicus) (UniProt Q02294); assay: NVS_IC_rCaChN: NovaScreen (NVS) Ion Channel Assay for rat Calcium Channel, Type N (CaChN) (AID 2283317)
# [4] = target: human MET Proto-Oncogene, Receptor Tyrosine Kinase (MET), MET (gene 4233) (UniProt P08581); assay: NVS_ENZ_hMet: NovaScreen (NVS) Enzymatic Assay for human MET Proto-Oncogene, Receptor Tyrosine Kinase (MET) (AID 2283180)
# human MET Proto-Oncogene, Receptor Tyrosine Kinase (MET), MET (gene 4233), sequence (P08581 whole entry, looked up): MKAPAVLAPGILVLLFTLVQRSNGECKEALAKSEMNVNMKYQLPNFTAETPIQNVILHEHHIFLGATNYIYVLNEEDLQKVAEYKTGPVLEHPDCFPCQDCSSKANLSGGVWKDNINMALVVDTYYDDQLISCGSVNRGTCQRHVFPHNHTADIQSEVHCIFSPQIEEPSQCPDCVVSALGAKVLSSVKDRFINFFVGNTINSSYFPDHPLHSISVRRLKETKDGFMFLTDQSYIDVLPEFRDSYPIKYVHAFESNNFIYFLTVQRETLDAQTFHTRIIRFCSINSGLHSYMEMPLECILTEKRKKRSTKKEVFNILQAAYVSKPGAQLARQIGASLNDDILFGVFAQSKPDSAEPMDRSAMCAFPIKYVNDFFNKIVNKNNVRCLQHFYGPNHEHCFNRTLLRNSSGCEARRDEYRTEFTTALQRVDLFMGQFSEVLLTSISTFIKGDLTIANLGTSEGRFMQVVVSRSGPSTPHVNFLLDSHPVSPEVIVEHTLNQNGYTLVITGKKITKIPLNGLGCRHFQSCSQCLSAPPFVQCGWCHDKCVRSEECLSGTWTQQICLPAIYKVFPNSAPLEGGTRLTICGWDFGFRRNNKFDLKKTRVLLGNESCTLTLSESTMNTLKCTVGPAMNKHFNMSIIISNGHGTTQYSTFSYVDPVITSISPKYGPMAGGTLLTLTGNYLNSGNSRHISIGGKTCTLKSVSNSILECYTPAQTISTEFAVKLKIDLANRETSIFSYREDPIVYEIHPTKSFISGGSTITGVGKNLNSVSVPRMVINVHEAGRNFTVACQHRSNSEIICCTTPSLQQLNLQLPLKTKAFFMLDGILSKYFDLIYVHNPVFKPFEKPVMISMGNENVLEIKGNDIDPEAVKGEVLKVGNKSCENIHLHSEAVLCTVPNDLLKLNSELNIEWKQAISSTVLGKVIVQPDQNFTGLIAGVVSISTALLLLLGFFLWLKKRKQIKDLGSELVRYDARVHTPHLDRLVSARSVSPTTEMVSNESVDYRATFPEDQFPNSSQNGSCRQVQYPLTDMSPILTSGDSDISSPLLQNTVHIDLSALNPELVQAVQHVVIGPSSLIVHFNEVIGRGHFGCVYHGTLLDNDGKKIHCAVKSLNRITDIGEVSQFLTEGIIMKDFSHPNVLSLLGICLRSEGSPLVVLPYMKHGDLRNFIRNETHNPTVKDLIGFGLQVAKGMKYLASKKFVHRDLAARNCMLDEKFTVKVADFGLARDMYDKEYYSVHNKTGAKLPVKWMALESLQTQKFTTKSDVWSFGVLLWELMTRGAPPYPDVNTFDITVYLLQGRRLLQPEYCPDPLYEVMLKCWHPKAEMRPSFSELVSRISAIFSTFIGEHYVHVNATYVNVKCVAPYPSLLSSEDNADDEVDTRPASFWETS
# Outline: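 Hits from a 25 uM duplicate screen were retested in concentration series up to 50 uM. Enzyme activity was measured by fluorescence after electrophoretic separation of product from substrate, 1 h after compound addition, relative to DMSO.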
# [5] = target: human Matrix Metalloproteinase-1 (MMP1), MMP1 (gene 4312) (UniProt P03956); assay: NVS_ENZ_hMMP1: NovaScreen (NVS) Enzymatic Assay for human Matrix Metalloproteinase-1 (MMP1) (AID 2283181)
# Outline: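 Cell-free fluorescent substrate assay of human MMP1, read after 1 h. A single 25 uM duplicate screen was followed by concentration series to a maximum of 50 uM for actives meeting threshold; inhibition analysed against DMSO baseline.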
# [6] = target: rat Monoamine Oxidase, MAO-B, Central (MAOBC), Maob (gene 25750) (UniProt P19643); assay: NVS_ENZ_rMAOBC: NovaScreen (NVS) Enzymatic Assay for rat Monoamine Oxidase, MAO-B, Central (MAOBC) (AID 2283238)
# rat Monoamine Oxidase, MAO-B, Central (MAOBC), Maob (gene 25750), sequence (P19643 whole entry, looked up): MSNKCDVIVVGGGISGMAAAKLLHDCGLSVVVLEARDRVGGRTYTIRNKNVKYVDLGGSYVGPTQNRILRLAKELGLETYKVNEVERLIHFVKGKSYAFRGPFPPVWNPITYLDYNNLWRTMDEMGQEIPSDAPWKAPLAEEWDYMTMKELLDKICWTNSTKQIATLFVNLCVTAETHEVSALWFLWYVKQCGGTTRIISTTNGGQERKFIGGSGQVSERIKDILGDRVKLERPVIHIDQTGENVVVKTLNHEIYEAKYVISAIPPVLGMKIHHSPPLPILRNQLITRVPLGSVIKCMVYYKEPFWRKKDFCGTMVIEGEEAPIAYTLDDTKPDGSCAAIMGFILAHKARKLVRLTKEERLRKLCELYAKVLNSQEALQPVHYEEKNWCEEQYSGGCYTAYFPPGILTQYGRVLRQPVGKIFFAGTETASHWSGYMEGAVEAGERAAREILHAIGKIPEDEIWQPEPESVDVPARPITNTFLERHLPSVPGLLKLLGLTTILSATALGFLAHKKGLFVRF
# Outline: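 Cell-free radiometric assay, rat brain lysate. Read-out: scintillation counts, 1.17 h post-dosing. Screen 25 uM in duplicate; actives (e.g. ≥30% inhibition) then singleton concentration-response, max 50 uM. Activity loss fitted relative to DMSO.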
# [7] = target: rat Monoamine Oxidase, MAO-B, Peripheral (MAOBP), Maob (gene 25750) (UniProt P19643); assay: NVS_ENZ_rMAOBP: NovaScreen (NVS) Enzymatic Assay for rat Monoamine Oxidase, MAO-B, Peripheral (MAOBP) (AID 2283242)
# rat Monoamine Oxidase, MAO-B, Peripheral (MAOBP), Maob (gene 25750), sequence (P19643 whole entry, looked up): as above
# [8] = target: rat Oxytocin Receptor (OXT), Oxtr (gene 25342) (UniProt P70536); assay: NVS_GPCR_rOXT: NovaScreen (NVS) G Protein-Coupled Receptor Assay for rat Oxytocin Receptor (OXT) (AID 2283330)
# rat Oxytocin Receptor (OXT), Oxtr (gene 25342), sequence (P70536 whole entry, looked up): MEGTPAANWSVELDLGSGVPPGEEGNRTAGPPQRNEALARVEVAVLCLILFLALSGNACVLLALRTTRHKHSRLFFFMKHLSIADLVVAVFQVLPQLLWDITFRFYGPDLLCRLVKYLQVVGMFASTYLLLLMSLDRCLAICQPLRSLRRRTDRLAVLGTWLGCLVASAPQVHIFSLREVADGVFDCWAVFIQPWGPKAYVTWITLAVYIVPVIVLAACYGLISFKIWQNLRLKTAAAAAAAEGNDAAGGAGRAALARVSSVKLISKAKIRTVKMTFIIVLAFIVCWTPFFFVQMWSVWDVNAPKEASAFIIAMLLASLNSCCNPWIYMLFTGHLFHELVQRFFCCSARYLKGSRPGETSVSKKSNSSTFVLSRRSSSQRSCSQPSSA
# Outline: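 Binding to rat uterine membrane receptor was followed by scintillation counting of filter-trapped radioligand after 1 h. A 25 uM duplicate single-point screen preceded concentration series with a top of 50 uM. Signal loss was analysed relative to DMSO.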
# [9] = target: human Phosphatase and Tensin Homolog (PTEN), PTEN (gene 5728) (UniProt P60484); assay: NVS_ENZ_hPTEN: NovaScreen (NVS) Enzymatic Assay for human Phosphatase and Tensin Homolog (PTEN) (AID 2283203)
# human Phosphatase and Tensin Homolog (PTEN), PTEN (gene 5728), sequence (P60484 whole entry, looked up): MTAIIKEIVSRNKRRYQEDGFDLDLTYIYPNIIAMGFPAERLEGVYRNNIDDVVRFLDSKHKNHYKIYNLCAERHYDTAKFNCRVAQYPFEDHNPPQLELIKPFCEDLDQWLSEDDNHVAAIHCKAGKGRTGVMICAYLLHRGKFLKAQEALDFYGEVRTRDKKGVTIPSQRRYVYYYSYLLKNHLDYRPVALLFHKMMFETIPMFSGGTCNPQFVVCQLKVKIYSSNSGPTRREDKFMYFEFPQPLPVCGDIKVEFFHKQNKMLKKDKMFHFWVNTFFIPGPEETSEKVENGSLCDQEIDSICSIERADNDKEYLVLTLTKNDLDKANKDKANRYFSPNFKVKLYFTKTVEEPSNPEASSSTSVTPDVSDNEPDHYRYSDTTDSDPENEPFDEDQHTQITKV
# Outline: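 Loss of fluorescent product signal after mobility-shift separation reports PTEN activity, recombinant human enzyme, 1 h after compound addition. Single 25 uM duplicate screen, then concentration-response on actives; DMSO baseline.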
# [10] = target: human Protein Tyrosine Phosphatase Receptor Type C (PTPRC), PTPRC (gene 5788) (UniProt P08575); assay: NVS_ENZ_hPTPRC: NovaScreen (NVS) Enzymatic Assay for human Protein Tyrosine Phosphatase Receptor Type C (PTPRC) (AID 2283212)
# human Protein Tyrosine Phosphatase Receptor Type C (PTPRC), PTPRC (gene 5788), sequence (P08575 whole entry, looked up): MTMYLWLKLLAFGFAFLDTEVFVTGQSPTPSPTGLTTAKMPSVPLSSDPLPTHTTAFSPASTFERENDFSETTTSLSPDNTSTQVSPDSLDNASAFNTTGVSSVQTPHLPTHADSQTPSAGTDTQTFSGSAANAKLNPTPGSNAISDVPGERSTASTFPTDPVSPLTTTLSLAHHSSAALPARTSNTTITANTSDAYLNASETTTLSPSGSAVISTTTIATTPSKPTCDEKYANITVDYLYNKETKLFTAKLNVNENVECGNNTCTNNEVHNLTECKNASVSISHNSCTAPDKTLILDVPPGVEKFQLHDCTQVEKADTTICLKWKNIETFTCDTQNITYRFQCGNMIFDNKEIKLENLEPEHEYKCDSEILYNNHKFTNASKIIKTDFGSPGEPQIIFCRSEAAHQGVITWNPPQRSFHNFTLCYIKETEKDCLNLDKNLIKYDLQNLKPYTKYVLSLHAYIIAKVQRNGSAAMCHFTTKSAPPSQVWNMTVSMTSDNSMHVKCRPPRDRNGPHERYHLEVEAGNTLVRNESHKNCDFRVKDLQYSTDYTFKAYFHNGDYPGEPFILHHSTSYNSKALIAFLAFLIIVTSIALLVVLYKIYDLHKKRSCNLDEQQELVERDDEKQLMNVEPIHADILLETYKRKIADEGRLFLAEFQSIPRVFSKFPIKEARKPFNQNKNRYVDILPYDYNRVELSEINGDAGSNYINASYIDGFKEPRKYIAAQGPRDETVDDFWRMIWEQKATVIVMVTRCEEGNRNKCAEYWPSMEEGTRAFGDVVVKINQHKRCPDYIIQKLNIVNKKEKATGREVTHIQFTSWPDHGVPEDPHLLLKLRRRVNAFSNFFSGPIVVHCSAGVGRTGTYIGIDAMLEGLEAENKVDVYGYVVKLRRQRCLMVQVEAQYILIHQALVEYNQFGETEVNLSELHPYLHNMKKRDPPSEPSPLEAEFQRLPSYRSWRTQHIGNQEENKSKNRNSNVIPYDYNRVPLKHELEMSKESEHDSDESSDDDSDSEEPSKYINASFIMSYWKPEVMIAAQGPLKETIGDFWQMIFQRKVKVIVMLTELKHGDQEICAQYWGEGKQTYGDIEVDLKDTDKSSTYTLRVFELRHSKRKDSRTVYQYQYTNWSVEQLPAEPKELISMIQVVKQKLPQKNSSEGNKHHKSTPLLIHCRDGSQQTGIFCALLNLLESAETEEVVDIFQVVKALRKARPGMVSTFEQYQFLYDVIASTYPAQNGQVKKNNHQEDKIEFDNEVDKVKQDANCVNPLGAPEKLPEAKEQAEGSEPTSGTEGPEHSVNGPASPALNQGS
# Outline: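 Absorbance-based phosphatase activity of human PTPRC protein extracted from yeast was measured 1 h post-dosing. Compounds first tested at 25 uM in duplicate, then those passing threshold in singleton concentration series to 50 uM.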
# [11] = system: rat Monoamine Oxidase, MAO-A, Central (MAOAC), gene 29253; assay: NVS_ENZ_rMAOAC: NovaScreen (NVS) Enzymatic Assay for rat Monoamine Oxidase, MAO-A, Central (MAOAC) (AID 2283243);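 further: potency refers to inhibition seen as signal drop below DMSO baseline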
# Outline: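 Scintillation read-out of MAO-A activity in rat brain lysate, 1.5 h post-dosing. Primary single-concentration screen: 25 uM, duplicate; actives re-tested in concentration series. DMSO = negative control/baseline.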
# [12] = Tanguay_ZF_120hpf_MUSC: Oregon State University Tanguay Lab 120 Hour Post-fertilization zebrafish Assay for Muscle Malformation (AID 2284401; active means hit-call score of the fitted dose curve at least 0.9, where 1 is the maximum; inactive means score below 0.9)
# Outline: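 Scored as a binary brightfield endpoint at 120 hpf, fitted versus DMSO. Single dechorionated wild-type (Tropical 5D) zebrafish embryos per well, statically exposed at 28C from 6 hpf onward with final DMSO 0.64%.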
# [13] = ATG_M_32_XSP2: Attagene TRANS-FACTORIAL Multi-Species (XSP2) HepG2 Assay for M19 Transcription Factor (Internal Marker) (AID 2283826)
# Outline: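 HepG2 cells transiently transfected with GAL4-UAS reporter units; XSP2 panel included 3 nM 6-alpha-fluorotestosterone and 1.5 nM norgestrel for androgen receptor stimulation. Reporter mRNA read 24 h post-dosing by RT-PCR/capillary electrophoresis; fitted upward versus DMSO.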
compound,measurement,setting,value
CN[C@H]1CC[C@@H](c2ccc(Cl)c(Cl)c2)c2ccc(S(N)(=O)=O)cc21,outcome,[1],inactive
same,AC50,[2],25 µM (active)
same,outcome,[3],inactive
COc1ccc(S(=O)(=O)N2C(=O)[C@@](c3ccccc3OC)(N3C[C@H](O)C[C@H]3C(=O)N(C)C)c3cc(Cl)ccc32)c(OC)c1,outcome,[1],inactive
same,outcome,[4],inactive
same,outcome,[5],inactive
same,outcome,[6],inactive
same,outcome,[7],inactive
same,AC50,[8],0.0663 µM (active)
CC(C)CCOCCC(C)C,outcome,[1],inactive
same,outcome,[9],inactive
CN(C[C@@H](CC[N+]12CCC(C3CCCCC3)(CC1)CC2)c1ccc(Cl)c(Cl)c1)C(=O)c1cc(C(F)(F)F)cc(C(F)(F)F)c1,outcome,[1],inactive
same,outcome,[10],inactive
same,AC50,[8],16.5 µM (active)
O=C(c1ccccc1)C1CCCCC1,outcome,[1],inactive
same,outcome,[10],inactive
same,outcome,[7],inactive
CCOCCOCCO,outcome,[1],inactive
same,outcome,[4],inactive
same,outcome,[6],inactive
O=C=Nc1cccc2c(N=C=O)cccc12,outcome,[1],inactive
same,outcome,[9],inactive
Cn1c(=O)[nH]c2ncn(C)c2c1=O,outcome,[1],inactive
same,AC50,[11],34.9 µM (active)
Fc1ccccc1[C@@H](F)COC1CCC(Nc2ncnc3[nH]ncc23)CC1 (stereo partly specified),outcome,[1],inactive
same,outcome,[4],inactive
same,AC50,[6],18.6 µM (active)
same,AC50,[7],7.67 µM (active)
CCc1cccc(CC)c1,outcome,[1],inactive
same,outcome,[9],inactive
O[Si](c1ccccc1)(c1ccccc1)c1ccccc1,outcome,[1],inactive
same,AC50,[9],10.6 µM (active)
CCOC=C(C(=O)OCC)C(=O)OCC,outcome,[1],inactive
same,outcome,[9],inactive
CCCCCCCC(=O)OCC,outcome,[1],inactive
same,AC50,[11],37.3 µM (active)
OCCCc1cccnc1,outcome,[1],inactive
same,outcome,[9],inactive
O=C(O)Cc1ccccc1Nc1c(Cl)cccc1Cl,outcome,[1],inactive
same,outcome,[10],inactive
O=C1c2ccc(O)c(O)c2C(=O)c2c(O)ccc(O)c21,outcome,[1],inactive
same,outcome,[11],inactive
O=C(O)C(F)(F)C(F)(F)C(F)(F)C(F)(F)C(F)(F)C(F)(F)C(F)(F)C(F)(F)Cl,outcome,[1],inactive
same,AC50,[12],39.3 µM (active)
COc1ccc(C(=O)c2ccccc2)c(O)c1,outcome,[1],inactive
same,outcome,[13],inactive

# Reference: PubChem BioAssay (EPA / NIEHS)
